Test results as given in PubChem BioAssay AID743445 (Broad Institute, 2014).
In all, about 310,000 compounds went through this assay and about 1,700 (0.55%) were called active. Only a selection was taken, and actives are over-represented in it overall. Values without a mark were called inactive. Cut-off read from the data, not from the text of the source: active = inhibition above about 50%; inactive = the rest.

Each molecule was assayed against Histone-lysine N-methyltransferase NSD2 (Homo sapiens) (UniProt O96028) (assay: NSD2 histone methyltransferase inhibitors, primary screen, biochemical, AlphaScreen, single concentration, set 2 (AID 743445)). Conditions: NSD2 peptide methylation, 120 min, at 12.5 µM, active compounds read high.
Chain of Histone-lysine N-methyltransferase NSD2 (Homo sapiens) (O96028 whole entry, looked up): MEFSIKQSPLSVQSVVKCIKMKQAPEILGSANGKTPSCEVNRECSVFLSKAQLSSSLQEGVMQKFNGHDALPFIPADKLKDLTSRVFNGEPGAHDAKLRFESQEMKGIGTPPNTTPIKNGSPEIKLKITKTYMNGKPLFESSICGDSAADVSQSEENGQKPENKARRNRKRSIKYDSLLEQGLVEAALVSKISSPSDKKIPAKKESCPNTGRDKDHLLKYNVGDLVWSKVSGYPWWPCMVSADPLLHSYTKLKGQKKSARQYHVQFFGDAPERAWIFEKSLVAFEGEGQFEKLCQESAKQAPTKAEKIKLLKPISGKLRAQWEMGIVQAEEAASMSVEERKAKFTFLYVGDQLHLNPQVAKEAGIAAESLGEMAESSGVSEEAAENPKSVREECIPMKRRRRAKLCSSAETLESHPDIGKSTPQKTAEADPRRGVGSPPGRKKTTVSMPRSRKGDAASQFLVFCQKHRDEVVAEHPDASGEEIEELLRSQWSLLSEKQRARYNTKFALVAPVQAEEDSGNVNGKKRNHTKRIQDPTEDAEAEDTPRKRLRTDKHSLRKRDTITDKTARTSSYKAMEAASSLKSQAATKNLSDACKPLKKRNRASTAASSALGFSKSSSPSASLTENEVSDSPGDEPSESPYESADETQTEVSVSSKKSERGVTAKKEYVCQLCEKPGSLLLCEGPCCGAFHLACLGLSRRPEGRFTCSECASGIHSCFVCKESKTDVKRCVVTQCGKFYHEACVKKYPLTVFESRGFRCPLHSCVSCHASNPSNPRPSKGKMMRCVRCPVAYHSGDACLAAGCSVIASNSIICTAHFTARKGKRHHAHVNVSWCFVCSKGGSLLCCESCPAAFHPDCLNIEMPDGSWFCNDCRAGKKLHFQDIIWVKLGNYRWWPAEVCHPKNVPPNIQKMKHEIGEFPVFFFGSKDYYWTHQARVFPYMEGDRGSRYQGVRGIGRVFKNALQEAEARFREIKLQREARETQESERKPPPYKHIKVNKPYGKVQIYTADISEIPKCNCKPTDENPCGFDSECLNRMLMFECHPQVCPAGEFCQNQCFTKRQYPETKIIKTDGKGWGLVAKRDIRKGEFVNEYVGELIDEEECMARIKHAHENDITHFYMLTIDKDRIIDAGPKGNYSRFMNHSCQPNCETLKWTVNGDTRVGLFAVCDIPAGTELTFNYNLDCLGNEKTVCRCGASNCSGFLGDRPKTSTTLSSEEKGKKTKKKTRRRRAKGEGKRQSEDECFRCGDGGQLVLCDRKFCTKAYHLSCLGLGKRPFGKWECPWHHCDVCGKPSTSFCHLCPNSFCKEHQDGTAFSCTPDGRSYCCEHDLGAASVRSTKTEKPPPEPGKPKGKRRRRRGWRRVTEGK
Molecule `Cc1cccc(OCC(=O)Nc2ccccc2F)c1` has an inhibition of 12.4%. `O=C(CCS(=O)(=O)c1ccccc1)Nc1ccc(Cl)c(Cl)c1` was tested, and the inhibition was -0.439%. In the case of `Cc1sc2ncnc(SCC(=O)Nc3ccc(CN4CCCC4)cc3)c2c1C`, the inhibition is reported as 56.5% (active). In the case of `COc1ccc(-n2c(COc3ccc(C)cc3)nnc2SCC(=O)Nc2ccc(Oc3ccccc3)cc2)cc1`, the inhibition is reported as 0.031%. For `Cc1ccc(-n2c(SCC(=O)Nc3ccc(S(=O)(=O)Nc4nccs4)cc3)nnc2-c2ccccn2)cc1`, the inhibition was 10.5%. `COC(=O)[C@@H](Cc1ccccc1)NC(=O)NCCc1ccccc1` showed an inhibition of 0.664%. In the case of `O=C(Nc1ccccc1[N+](=O)[O-])C1C(c2ccccc2)=C1c1ccccc1`, the inhibition is reported as -5.32%. In the case of `S=C(NCc1ccc2c(c1)OCO2)NCc1ccco1`, the inhibition is reported as 4.85%. With `O=C1Nc2ccccc2OC1CC(=O)N1CCCCCCC1` (stereo not drawn) the inhibition was 4.5%. In the case of `COc1ccccc1CNC(=O)c1cc(-c2cc(F)ccc2OC)n[nH]1`, the inhibition is reported as 4.87%. In the case of `CCOC(=O)CCCNC(=O)COC(=O)/C=C/c1ccc2c(c1)OCO2`, the inhibition is reported as -2.71%. In the case of `CN(C(=O)CN1C(=O)S/C(=C\c2ccccc2F)C1=O)C1CCS(=O)(=O)C1` (stereo not drawn), the inhibition is reported as 71.1% (active). For `Cn1ncc2c(NNC(=O)Cc3cccc4ccccc34)ncnc21`, the inhibition was -5.08%. In the case of `CC(C)Nc1nc(NCCOc2ccccc2Cl)c2sccc2n1`, the inhibition is reported as 2.58%. `CC1(C)Cc2c(sc3nnn(Cc4ccc(Cl)cc4Cl)c(=O)c23)CO1` was tested, and the inhibition was 8.41%. For `COc1ccc(-c2ccc(C(=O)NC(C)C)c3occc23)c(C)c1`, the inhibition was -1.69%. Molecule `Cc1ccccc1S(=O)(=O)NC(=O)C1(C)CCN1C(=O)C1(c2ccccc2)CCCC1` (stereo not drawn) has an inhibition of -0.963%. `COCCn1c(C)cc(C(=O)CSc2nc3ccccc3c(=O)n2C(C)COC)c1C` (stereo not drawn) gave an inhibition of 1.34%. Molecule `CC(=O)CC(CC(=O)NC1CCCCC1)c1ccccc1` (stereo not drawn) has an inhibition of -4.05%. Molecule `O=C(CN1CCC(O)(c2ccccc2)CC1)Nc1ccc2c(c1)OCCO2` has an inhibition of -3.29%. `COc1cc(NC(=O)COC(=O)c2ccc([N+](=O)[O-])s2)cc(OC)c1OC` was tested, and the inhibition was 72.8% (active). `O=C(NC1=CC(=O)c2ccccc2C1=O)c1ccccc1` showed an inhibition of 40.2%. Molecule `COc1ccc(-n2c(SCC(=O)Nc3ccc4cn[nH]c4c3)nnc2-c2cccnc2)cc1` has an inhibition of 10.9%. `COc1ccc(-c2cc(-c3nnc(SCC(=O)Nc4cccc5ccccc45)n3N)[nH]n2)cc1` gave an inhibition of -2.83%. `C=CCn1c(SCC(N)=O)nnc1-c1ccccc1OC` showed an inhibition of -2.46%. For `CCN(CC)CCCNC(=O)c1cc(-c2cccc(Cl)c2)on1`, the inhibition was 63.4% (active). Molecule `COC(=O)c1ccccc1N=Nc1c(C)[nH][nH]c1=O` has an inhibition of 0.329%. With `CCOC(=O)c1c(C)[nH]c(C)c1S(=O)(=O)N(C)CC(=O)Nc1ccccc1C` the inhibition was 2.08%. Work on `Cc1ccccc1NC(=O)CCOc1ccccc1` yielded an inhibition of -2.79%. `Nc1ccn([C@@H]2O[C@H](C(=O)N[C@H]3CCCCNC3=O)[C@@H](O)[C@H]2O)c(=O)n1` showed an inhibition of -3.79%. `COc1cc(C(=O)Nn2c(O)c(C3=c4ccccc4=NC3=O)sc2=S)ccc1O` was tested, and the inhibition was 51.8% (active). With `COC(=O)c1cc(S(=O)(=O)N2CCN(c3ccccc3C)CC2)cn1C` the inhibition was 7.47%. Work on `CN(C)c1ccc(/C=N/Nc2cc(N3CCOCC3)nc(N3CCOCC3)n2)cc1` yielded an inhibition of 4.94%.
